Data on eleven molecules can be found in PubChem BioAssay (Tox21).

A short description of test [1]: qHTS assay to identify small molecule agonists of the sonic hedgehog signaling (Shh) pathway (AID 1259368; calls by dose curve;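 also: NIH/3T3-derived 3T3Gli1-Luc cells carrying a stable Gli1-driven firefly luciferase reporter; series mostly up to about 92 µM; nearly all actives have a fitted effect of over 15% in size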). Summed up:
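Luminescence was read after 30 min at room temperature with luciferase reagent. Before that, 3T3Gli1-Luc cells (NIH/3T3 clone, stable Gli1-Luc reporter; 2,000/well) were exposed to compounds for 24 hr at 37C, 5% CO2, compounds being added 4 hr post-plating.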
For orientation: Quantitative high-throughput screening tests each substance at several concentrations.

The nature of test [2]: qHTS assay to identify small molecule antagonists of the sonic hedgehog signaling (Shh) pathway (AID 1259369; calls by dose curve; also: nearly all actives have a fitted effect of over 45% in size; also: potency is read from the fitted curve at half-maximal effect). Summed up:
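Antagonist mode: compound added to 3T3 Gli1-Luc cells followed by conditioned-medium stimulation, 24 h at 37 C, 5% CO2. Inhibition taken as loss of Gli1-driven luciferase luminescence.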

Test [3] in a line: qHTS assay to identify small molecule agonists of the androgen receptor (AR) signaling pathway in the presence of an antagonist - cell viability counter screen (AID 1259379).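 Also: MDA-kb2 human breast cancer cells carrying an MMTV luciferase reporter; series mostly up to about 92 µM; nearly all actives have a fitted effect of over 25% in size.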 Summed up: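 Cytotoxicity counter-screen run in the same wells as the nilutamide-challenged (3.0 µM final) AR agonist assay in MDA-kb2 cells. Compounds tested at 15 concentrations for 16 h, 37 °C without CO2; CellTiter-Fluor fluorescence read.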

A short description of test [4]: qHTS assay to identify small molecule agonists of the estrogen receptor beta (ER-beta) signaling pathway - cell viability counter screen (AID 1259380). Also: nearly all actives have a fitted effect of over 30% in size. Summed up:
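Cell viability counter screen: CellTiter-Glo luminescence (30 min, room temperature) measured in the same wells as the beta-lactamase readout, after 16 hr compound exposure at 37C of ER-beta-bla HEK293T cells in 2% charcoal-stripped FBS medium.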

A short description of test [5]: qHTS assay to identify small molecule antagonists of the estrogen receptor beta (ER-beta) signaling pathway - cell viability counter screen (AID 1259382).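 Also: HEK293T cells carrying ER-beta-UAS-bla reporter stimulated with estradiol; series mostly up to about 92 µM; nearly all actives have a fitted effect of over 55% in size.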 Summed up: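 Cytotoxicity was measured in the same wells by CellTiter-Glo luminescence after 30 min at room temperature. Cells were ER-beta-bla HEK293T in charcoal-stripped serum, given compound together with 1 nM E2 and incubated 16 h at 37C.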

The nature of test [6]: qHTS assay to identify small molecule agonists or antagonists of the thyroid stimulating hormone receptor (TSHR) signaling pathway - wild type cell line counter screen (AID 1259384; calls by dose curve). Summed up:
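Wild-type Hek293 cells, 800/well, 18 h at 37C, then compound with Ro20-1724 for 30 min RT. cAMP by HTRF (cAMP-d2/anti-cAMP cryptate), 1 h RT, fluorescence read. 15 concentrations, triplicates.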

Test [7] deals with Thyrotropin receptor (Homo sapiens) (UniProt P16473). In words: qHTS assay to identify small molecule antagonists of the thyroid stimulating hormone receptor (TSHR) signaling pathway (AID 1259385; calls by dose curve; also: nearly all actives have a fitted effect of over 20% in size). Summed up:
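TSHR-HEK293 cells (800/well) plated 18 h, then compounds with Ro20-1724 and TSH at 1.5 ng/mL final, 30 min at room temperature. cAMP quantified by HTRF (cAMP-d2/anti-cAMP-cryptate, 1 h); 15 concentrations in triplicate.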

Test [8] can be described thus: qHTS assay to identify small molecule agonists of the estrogen receptor alpha (ER-alpha) signaling pathway in the presence of an antagonist - cell viability counter screen (AID 1259386). Also: series mostly up to about 92 µM; nearly all actives have a fitted effect of over 30% in size. Summed up: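 Compounds tested at 15 concentrations for 22 h at 37C alongside 10.0nM (final) ICI-182,780 antagonist, in VM7Luc4E2 cells grown in phenol red-free, charcoal-stripped medium. Viability read by CellTiter-Fluor fluorescence after 1 h reagent incubation.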

In test [9] the target is Progesterone receptor (Homo sapiens) (UniProt P06401). In words: qHTS assay to identify small molecule agonists of the progesterone receptor (PR) signaling pathway (AID 1346784; calls by dose curve; also: nearly all actives have a fitted effect of over 30% in size). Summed up: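 The screen uses PR-UAS-bla HEK 293T cells in charcoal-stripped serum (2%). Compounds are applied for 16 hr at 37C after a 6 hr pre-incubation, and reporter activity is detected with a FRET beta-lactamase substrate after 2 hr at room temperature.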

Test [10] shares this target. Description: qHTS assay to identify small molecule antagonists of the progesterone receptor (PR) signaling pathway (AID 1346795; active = well fitted inhibition curve with a large enough effect in the signal ratio in the repeat runs, not every such curve was filed as active; the % refers to the signal ratio; also: potency is read from the fitted curve at half-maximal effect). Summed up: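 After 6 hr plating at 37C in 2% stripped-serum medium, PR-UAS-bla HEK293T cells got compounds, then 1 nM R5020. Sixteen hours later, LiveBLAzer substrate was applied for 2 hr at room temperature and fluorescence was recorded.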

The nature of test [11]: qHTS assay to identify small molecule antagonists of the progesterone receptor (PR) signaling pathway - cell viability counter screen (AID 1346798). Also: series mostly up to about 92 µM; nearly all actives have a fitted effect of over 50% in size. Summed up: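 Viability was determined by ATP-based luminescence (CellTiter-Glo) in PR-UAS-bla HEK293T cells cultured in 2% charcoal-stripped serum and incubated 16 hr with compounds under R5020 stimulation.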
Test [12] can be described thus: qHTS assay to identify small molecule agonists of the progesterone receptor (PR) signaling pathway - cell viability counter screen (AID 1346799; calls by dose curve; also: nearly all actives have a fitted effect of over 45% in size). Summed up: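 Viability was scored by ATP luminescence (CellTiter-Glo, 30 min, room temperature) in the same wells used for the reporter readout, after 16 hr compound exposure of PR-UAS-bla HEK293T cells.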
Test [13] is described as follows: qHTS assay to identify small molecule antagonists of the TGF-beta/Smad signaling pathway - cell viability counter screen (AID 1346824). Also: nearly all actives have a fitted effect of over 50% in size. Summed up: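 SBE-bla HEK 293T cells, incubated overnight, then compound plus 0.25 ng/mL TGF-beta1 (stock added) for 5 hr at 37 C. Viability was read in the same wells by CellTiter-Glo luminescence after 30 min at room temperature.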

Test [14] is described as follows: qHTS assay to identify small molecule agonists of the TGF-beta/Smad signaling pathway - cell viability counter screen (AID 1346829). Also: top concentration of the series differs between compounds; nearly all actives have a fitted effect of over 45% in size. Summed up: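 Luminescence from CellTiter-Glo, read after a 30 min room-temperature incubation, gives cell viability of SBE-bla HEK 293T cells treated 5 hr with compounds at 37 C.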
Test [15] is described as follows: qHTS assay to identify small molecule agonists of the TGF-beta/Smad signaling pathway (AID 1346859; active = well fitted activation curve with a large enough effect in the signal ratio in the repeat runs, not every such curve was filed as active; the % refers to the signal ratio; also: series mostly up to about 77 µM). Summed up:
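Dual-wavelength fluorescence (460/530 nm emission) quantified beta-lactamase expression under the Smad binding element in HEK 293T cells following 5 hr compound treatment at 37 C.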

In test [16] the target is Thyrotropin-releasing hormone receptor (Homo sapiens) (UniProt P34981). In words: qHTS assay to identify small molecule antagonists of the thyrotropin-releasing hormone receptor (TRHR) signaling pathway (AID 1346877; active = well fitted inhibition curve with a large enough effect in the repeat runs, not every such curve was filed as active; also: series mostly up to about 51 µM). Summed up:
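Antagonist mode: after a 5 min room-temperature compound exposure, cells were stimulated with 1 nM (final) TRH. Dye-loaded TRHR-HEK293 cells were used, and calcium-dependent fluorescence was followed for 3 min, with 15-point titrations run in triplicate.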

For test [17], the target named is Estrogen receptor beta (Homo sapiens) (UniProt Q92731). Description: qHTS assay to identify small molecule agonists of the estrogen receptor beta (ER-beta) signaling pathway (AID 1259377; active = well fitted activation curve with a large enough effect in the signal ratio in the repeat runs, not every such curve was filed as active; the % refers to the signal ratio). Summed up:
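Measured by fluorescence intensity from a B/G FRET beta-lactamase substrate (2 h, room temperature) in ER-beta-UAS-bla HEK293T cells treated with DMSO-dissolved compounds for 16 hr at 37C and 5% CO2.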

The target of test [18] is Estrogen receptor (Homo sapiens) (UniProt P03372). In words: qHTS assay to identify small molecule agonists of the estrogen receptor alpha (ER-alpha) signaling pathway in the presence of an antagonist (AID 1259383; calls by dose curve; also: top concentration of the series differs between compounds; nearly all actives have a fitted effect of over 15% in size). Summed up:
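Agonist-mode confirmation run in the presence of 10.0nM (final) ICI-182,780 antagonist. The reporter was ERE-driven luciferase in VM7Luc4E2 cells, grown in charcoal-stripped serum. Cells were exposed to 15-concentration compound series for 22hr, then ONE-Glo luminescence was read.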

Several values for one entry are separate records, joined by “and”; a condition that tells them apart may be missing. Equal entries are not always repeated. Results filed as inconclusive are left out. Where a structure was tested more than once in an assay, its records may differ in their call. Activity calls are given as the source filed them. Unless noted, calls follow the shape of the dose curve; as a rule, active = well fitted curve in the direction sought with a large enough effect in the repeat runs; inconclusive = weak or mixed curves; inactive = no such curve, though single readings can be large; an effect the other way counts as inactive or inconclusive.

Chain of Thyrotropin-releasing hormone receptor (Homo sapiens) (P34981 whole entry, looked up): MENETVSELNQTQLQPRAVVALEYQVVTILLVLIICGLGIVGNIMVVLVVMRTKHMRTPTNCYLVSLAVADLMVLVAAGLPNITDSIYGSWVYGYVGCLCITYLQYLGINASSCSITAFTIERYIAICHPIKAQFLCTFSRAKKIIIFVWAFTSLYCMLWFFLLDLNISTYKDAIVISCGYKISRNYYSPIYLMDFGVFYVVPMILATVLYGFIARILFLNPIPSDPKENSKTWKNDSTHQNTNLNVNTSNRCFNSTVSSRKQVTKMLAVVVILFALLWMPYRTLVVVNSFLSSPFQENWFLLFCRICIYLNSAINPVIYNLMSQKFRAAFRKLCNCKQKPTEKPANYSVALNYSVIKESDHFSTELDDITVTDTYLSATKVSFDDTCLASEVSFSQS
Chain of Progesterone receptor (Homo sapiens) (P06401 whole entry, looked up): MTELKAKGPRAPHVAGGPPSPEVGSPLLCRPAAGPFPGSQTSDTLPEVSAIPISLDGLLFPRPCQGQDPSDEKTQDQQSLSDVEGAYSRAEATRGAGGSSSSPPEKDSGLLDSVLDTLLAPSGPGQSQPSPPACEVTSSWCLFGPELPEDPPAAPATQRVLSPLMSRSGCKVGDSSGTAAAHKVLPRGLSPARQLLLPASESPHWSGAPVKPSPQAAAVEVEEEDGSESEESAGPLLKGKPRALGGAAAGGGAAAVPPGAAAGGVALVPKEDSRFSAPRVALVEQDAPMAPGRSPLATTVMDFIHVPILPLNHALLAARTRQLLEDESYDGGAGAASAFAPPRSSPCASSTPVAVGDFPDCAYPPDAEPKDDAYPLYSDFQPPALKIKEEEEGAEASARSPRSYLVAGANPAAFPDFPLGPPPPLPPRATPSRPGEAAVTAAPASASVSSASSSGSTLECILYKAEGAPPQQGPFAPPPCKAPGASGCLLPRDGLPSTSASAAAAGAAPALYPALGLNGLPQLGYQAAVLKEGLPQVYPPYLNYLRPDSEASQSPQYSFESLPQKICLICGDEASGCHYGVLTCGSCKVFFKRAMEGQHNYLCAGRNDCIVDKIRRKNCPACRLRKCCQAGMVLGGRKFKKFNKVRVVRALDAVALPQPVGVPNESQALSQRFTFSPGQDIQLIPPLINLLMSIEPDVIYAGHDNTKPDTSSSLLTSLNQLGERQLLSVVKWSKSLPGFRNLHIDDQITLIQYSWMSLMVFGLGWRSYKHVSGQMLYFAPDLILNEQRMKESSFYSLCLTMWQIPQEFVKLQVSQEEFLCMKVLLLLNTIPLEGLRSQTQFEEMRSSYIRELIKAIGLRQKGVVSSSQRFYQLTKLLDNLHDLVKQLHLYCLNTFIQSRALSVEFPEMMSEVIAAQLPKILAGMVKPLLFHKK
Chain of Estrogen receptor (Homo sapiens) (P03372 whole entry, looked up): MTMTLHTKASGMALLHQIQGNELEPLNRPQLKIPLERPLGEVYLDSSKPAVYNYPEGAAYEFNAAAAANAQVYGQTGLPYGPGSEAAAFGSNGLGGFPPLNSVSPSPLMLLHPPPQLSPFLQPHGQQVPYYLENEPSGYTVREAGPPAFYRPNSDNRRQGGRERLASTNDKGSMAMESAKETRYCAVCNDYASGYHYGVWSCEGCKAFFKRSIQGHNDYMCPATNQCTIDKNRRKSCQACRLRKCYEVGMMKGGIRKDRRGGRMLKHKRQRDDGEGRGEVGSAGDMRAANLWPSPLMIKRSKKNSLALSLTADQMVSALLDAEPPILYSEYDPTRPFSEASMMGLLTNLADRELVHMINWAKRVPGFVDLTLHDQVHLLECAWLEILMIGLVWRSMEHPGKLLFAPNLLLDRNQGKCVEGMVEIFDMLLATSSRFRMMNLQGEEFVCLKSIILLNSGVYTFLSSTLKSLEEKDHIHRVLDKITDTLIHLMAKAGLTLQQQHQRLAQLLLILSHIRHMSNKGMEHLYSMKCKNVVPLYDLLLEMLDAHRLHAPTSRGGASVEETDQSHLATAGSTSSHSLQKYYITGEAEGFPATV
Chain of Thyrotropin receptor (Homo sapiens) (P16473 whole entry, looked up): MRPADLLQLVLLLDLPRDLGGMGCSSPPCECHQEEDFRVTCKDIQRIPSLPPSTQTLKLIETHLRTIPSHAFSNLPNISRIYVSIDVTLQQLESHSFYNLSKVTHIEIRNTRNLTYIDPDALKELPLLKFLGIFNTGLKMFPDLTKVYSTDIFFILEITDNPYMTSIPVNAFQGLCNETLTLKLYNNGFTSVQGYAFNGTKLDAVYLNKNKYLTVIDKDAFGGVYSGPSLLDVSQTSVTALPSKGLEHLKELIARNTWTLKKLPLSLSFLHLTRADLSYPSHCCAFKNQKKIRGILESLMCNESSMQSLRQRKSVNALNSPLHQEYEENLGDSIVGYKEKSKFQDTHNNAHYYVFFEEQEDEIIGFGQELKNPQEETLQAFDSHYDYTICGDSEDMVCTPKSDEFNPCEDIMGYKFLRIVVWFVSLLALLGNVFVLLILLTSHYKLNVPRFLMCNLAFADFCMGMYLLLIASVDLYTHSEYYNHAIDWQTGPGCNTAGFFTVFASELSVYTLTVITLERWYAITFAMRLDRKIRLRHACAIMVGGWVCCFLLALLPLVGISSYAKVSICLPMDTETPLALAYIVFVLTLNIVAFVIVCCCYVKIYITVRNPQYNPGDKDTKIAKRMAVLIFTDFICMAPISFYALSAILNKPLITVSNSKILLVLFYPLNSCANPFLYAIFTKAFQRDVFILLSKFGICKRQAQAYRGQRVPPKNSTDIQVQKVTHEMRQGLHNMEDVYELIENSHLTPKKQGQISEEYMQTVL
Chain of Estrogen receptor beta (Homo sapiens) (Q92731 whole entry, looked up): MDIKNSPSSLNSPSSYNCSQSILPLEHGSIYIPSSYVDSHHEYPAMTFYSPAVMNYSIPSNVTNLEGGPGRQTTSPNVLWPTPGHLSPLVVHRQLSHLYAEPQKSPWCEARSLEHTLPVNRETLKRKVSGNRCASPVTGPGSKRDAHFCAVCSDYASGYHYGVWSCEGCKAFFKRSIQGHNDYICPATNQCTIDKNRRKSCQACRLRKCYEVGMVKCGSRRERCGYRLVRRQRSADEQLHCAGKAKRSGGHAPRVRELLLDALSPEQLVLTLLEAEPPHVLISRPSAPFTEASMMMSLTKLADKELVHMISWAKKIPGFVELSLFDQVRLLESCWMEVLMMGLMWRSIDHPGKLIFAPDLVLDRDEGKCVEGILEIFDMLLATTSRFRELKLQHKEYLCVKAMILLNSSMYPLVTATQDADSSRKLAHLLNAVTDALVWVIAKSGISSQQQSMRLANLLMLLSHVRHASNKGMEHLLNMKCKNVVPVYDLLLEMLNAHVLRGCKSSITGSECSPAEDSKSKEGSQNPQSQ

Regarding `CCOP(=S)(OCC)Oc1cc(C)nc(C(C)C)n1`, the molecule was classed as inactive in [1], in test [5], in [6], in test [7], in test [12] and in test [15]. Also, the molecule was classed as inactive in [16]. Moreover, the Potency entry in test [2], in test [3], in [4], in test [8], in [9] and in test [10] was “inactive” each time. Moreover, the Potency entry in test [11], in [13] and in test [14] was “inactive” throughout.
On to `ClC(Cl)c1ccccc1`, for which the call in test [1], in test [5], in test [12] and in test [16] was inactive. Moreover, the Potency result in test [2], in test [3], in test [4], in [8], in test [9] and in test [10] was “inactive” each time. Further, the Potency result in [11], in test [13] and in test [14] was “inactive” each time.
As for `COc1nc(NC(C)C)nc(NC(C)C)n1`, the molecule was classed as inactive in test [1], in test [5], in test [6], in test [7], in test [12] and in test [16]. The Potency result in [17], in [3], in test [4], in [8], in test [9] and in test [10] was “inactive” throughout. Besides, the Potency entry in [13] and in test [14] was “inactive” throughout.
For the molecule `Cl[C@H]1OCCO[C@@H]1Cl`, the call in test [1], in test [5], in test [6], in test [7], in test [12] and in test [15] was inactive. In addition, in test [16], the outcome was inactive. Moreover, the Potency result in test [2], in [3], in test [4], in test [8], in test [9] and in test [10] was “inactive” throughout. Also, the Potency entry in [11], in test [13] and in [14] was “inactive” each time.
As to `OCC(O)CCl` (stereo not drawn), the molecule was classed as inactive in test [1], in [5], in test [6], in test [7] and in test [12]. Further, the Potency entry in test [2], in test [3], in test [4], in [8], in test [11] and in test [13] was “inactive” in each case. Further, the Potency entry in [14] was “inactive”.
Regarding `CCCCCCCCCCCCCCCCCC(=O)O`, the result in test [1], in test [5] and in [12] was inactive. Besides, the Potency in test [2] is 17.1 µM (active) and inactive; in [10], 10.8 µM (active) and inactive. In addition, the Potency entry in [3], in test [4], in test [8], in test [9], in test [13] and in test [14] was “inactive” each time.
As for `CNC(=O)Oc1cccc2ccccc12`, the outcome in [1], in test [5], in [6], in test [7], in test [12] and in test [16] was inactive. In addition, the Potency is 12.1 µM (active) and 9.44 µM (active) in [2]; 27.1 µM (active) and 30.6 µM (active) in test [10]. Further, the Potency result in [3], in test [4], in test [8], in [9], in [13] and in test [14] was “inactive” throughout.
`Cl/C=C/Cl`: the result in test [1], in [5], in test [18], in [6], in test [7] and in [12] was inactive. The result in test [15] and in test [16] was inactive. For the same molecule, the Potency result in [2], in [3], in test [4], in test [8], in test [9] and in test [10] was “inactive” throughout. The Potency entry in test [13] and in [14] was “inactive” throughout.
As for `COS(=O)(=O)OC`, the molecule was classed as inactive in test [1], in [5], in test [12], in [15] and in test [16]. Besides, the Potency entry in test [2], in [3], in test [4], in test [8], in [9] and in test [10] was “inactive” throughout. Besides, the Potency entry in [11], in test [13] and in [14] was “inactive” each time.
In the case of `CNC(=O)O/N=C/C(C)(C)SC`, the result in [1], in [5], in test [6], in test [7], in [12] and in test [15] was inactive. Besides, the outcome in test [16] was inactive. The Potency result in test [2], in [3], in [4], in test [8], in test [9] and in test [10] was “inactive” throughout. Moreover, the Potency result in [11], in test [13] and in test [14] was “inactive” throughout.
On to `CN(C)C(=O)Cl`, for which the outcome in test [1], in test [5], in [18], in [6], in [7] and in test [12] was inactive. Moreover, in test [16], the molecule was called inactive. Further, the Potency result in [2], in test [3], in [4], in test [8], in [9] and in test [10] was “inactive” each time. In addition, the Potency entry in test [11], in [13] and in test [14] was “inactive” throughout.
